This note sets out measurements from PubChem BioAssay (Tox21).

A short description of test [1]: qHTS assay to identify small molecule antagonists of the estrogen related receptor (ERR) signaling pathway from Tox21 library - cell viability counter screen (AID 1224834). Also: nearly all actives have a fitted effect of over 30% in size. Also: potency is read from the fitted curve at half-maximal effect. The method, boiled down:
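Seeded ERR cells were rested 6 h at 37 C/5% CO2 before compounds, positive and negative controls or DMSO were added. Incubation continued for 17.5 h, and viability was then quantified by CellTiter-Fluor fluorescence.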

For test [2], the target named is Luciferin 4-monooxygenase (Photinus pyralis) (UniProt P08659). The experiment in a line: qHTS assay to identify small molecule inhibitors of firefly luciferase (AID 1224835). Also: nearly all actives have a fitted effect of over 25% in size. Also: potency is read from the fitted curve at half-maximal effect. The method, boiled down:
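Quantitative HTS format; KM concentrations of both substrates. Purified P. pyralis FLuc activity quantified from luminescence images.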
Background: In qHTS, concentration-response curves come from the screen itself.

Test [3] is described as follows: qHTS assay to identify small molecule agonists of the constitutive androstane receptor (CAR) signaling pathway - cell viability counter screen (AID 1224836). Also: nearly all actives have a fitted effect of over 45% in size. Also: potency is read from the fitted curve at half-maximal effect. In short, it runs like this: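 Multiplexed viability check: HepG2-CYP2B6-hCAR cells, 15-point compound dosing, 0.75 uM PK11195 final, 23 h at 37 C, CellTiter-Fluor fluorescence.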
Test [4] can be described thus: qHTS assay to identify small molecule antagonists of the constitutive androstane receptor (CAR) signaling pathway - cell viability counter screen (AID 1224837). Also: nearly all actives have a fitted effect of over 45% in size. Also: potency is read from the fitted curve at half-maximal effect. In short, it runs like this: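 To flag cytotoxic false antagonists, HepG2 hCAR/CYP2B6-2.2kb cells were treated 23 hr with 15-concentration compound series and 50 nM CITCO at 37 C/5% CO2; CellTiter-Fluor fluorescence was the measured end point.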

In test [5] the target is Nuclear receptor subfamily 1 group I member 3 (Homo sapiens) (UniProt Q14994). Briefly: qHTS assay to identify small molecule antagonists of the constitutive androstane receptor (CAR) signaling pathway (AID 1224838).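 Also: HepG2 cells stably expressing hCAR with CYP2B6 luciferase reporter stimulated by CITCO; nearly all actives have a fitted effect of over 40% in size.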 Also: potency is read from the fitted curve at half-maximal effect. In short, it runs like this: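 Human hepatoma HepG2 cells expressing hCAR and a CYP2B6 promoter (2.2 kb) luciferase construct; compound titration (15 points) with 50 nM CITCO final, 24 h at 37 C/5% CO2; luminescence via ONE-Glo after 30 min at room temperature.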

For test [6] the target is unchanged. Briefly: qHTS assay to identify small molecule agonists of the constitutive androstane receptor (CAR) signaling pathway (AID 1224839).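 Also: HepG2 cells stably carrying human CAR and a CYP2B6 luciferase reporter; % is scaled to controls: 0 for no effect and ±100 for the full control effect; nearly all actives have a fitted effect of over 15% in size.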 The method, boiled down:
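Using human hepatoma HepG2 cells engineered with hCAR and a CYP2B6-2.2kb reporter, 15-concentration compound series were incubated 24 h alongside PK11195 at 0.75 uM final, with luminescence quantified afterwards.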

The nature of test [7]: qHTS assay to identify small molecule antagonists of the estrogen related receptor signaling pathway with the pleiotropic PPARgamma coactivator (PGC) from Tox21 10K library (AID 1224841; call rule not given here; also: potency is read from the fitted curve at half-maximal effect; actives are mostly falling curves and most rising ones were filed inactive; nearly all actives have a fitted effect of over 50% in size). The method, boiled down:
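Test chemicals dissolved in DMSO were applied to pre-incubated (6 h) PGC/ERR cells at 2,000 cells/well for an 18 h, 37 C treatment; reporter luminescence was then read using One-Glo.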

Test [8] is described as follows: qHTS assay to identify small molecule agonists of the estrogen related receptor signaling pathway with the pleiotropic PPARgamma coactivator (PGC) from Tox21 10K library (AID 1224842). Also: % is scaled to controls: 0 for no effect and ±100 for the full control effect; nearly all actives have a fitted effect of over 15% in size. The method, boiled down:
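PGC/ERR reporter cells (NTP line) were seeded 2,000 per well, rested 6 h at 37 C/5% CO2, then pin-dosed with compounds in DMSO for 18 h at 37 C; luciferase read by One-Glo luminescence after 30 min at room temperature.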

The target in test [9] is Thyrotropin receptor (Homo sapiens) (UniProt P16473). Briefly: qHTS assay to identify small molecule agonists of the thyroid stimulating hormone receptor (TSHR) signaling pathway (AID 1224843; calls by dose curve; also: % is scaled to controls: 0 for no effect and ±100 for the full control effect; nearly all actives have a fitted effect of over 45% in size). The method, boiled down: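 Compounds are titrated over 15 concentrations, in triplicate, onto TSHR-HEK293 cells seeded at 800/well. Plates sit 30 min at room temperature before cAMP-d2 and anti-cAMP cryptate are added; signal is read after a further hour.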

Test [10] can be described thus: qHTS assay to identify small molecule agonists of the hypoxia (HIF-1) signaling pathway (AID 1224846; active = well fitted activation curve with a large enough effect in the signal ratio in the repeat runs, not every such curve was filed as active; the % refers to the signal ratio; also: % is scaled to controls: 0 for no effect and ±100 for the full control effect). The method, boiled down: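 Reporter induction in HRE-bla ME-180 cells is taken as agonism: cells sit 5 hrs after plating, receive compounds or DMSO only, incubate 17 hrs at 37C under 5% CO2, and are loaded with CCF4-AM for beta-lactamase FRET measurement.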
Test [11] is described as follows: qHTS assay to identify small molecule agonists of H2AX - cell viability counter screen (AID 1224847; calls by dose curve; also: top concentration of the series differs between compounds; % is scaled to controls: 0 for no effect and ±100 for the full control effect; nearly all actives have a fitted effect of over 30% in size). The method, boiled down: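 After overnight plating of 1000 CHO-K1 cells per well, a 15-concentration compound series was applied for 3 hr at 37C. Luminescence from CellTiter-Glo, read following 30 min at room temperature, reflected cell viability.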
Test [12] can be described thus: qHTS assay to identify small molecule antagonists of the estrogen related receptor (ERR) signaling pathway from Tox21 library (AID 1224848). Also: potency is read from the fitted curve at half-maximal effect; nearly all actives have a fitted effect of over 50% in size. The method, boiled down: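 First, 2,000 ERR cells per well were plated and held 6 h at 37 C/5% CO2. Next, compounds in DMSO were pinned in and left 18 h at 37 C. Finally, ONE-Glo was added and luminescence read after 30 min at room temperature.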

Test [13] in a line: qHTS assay to identify small molecule agonists of the estrogen related receptor (ERR) signaling pathway from Tox21 library (AID 1224849; calls by dose curve; also: % is scaled to controls: 0 for no effect and ±100 for the full control effect; nearly all actives have a fitted effect of over 15% in size). As to conditions: ERR reporter cell line, ONE-Glo luciferase, 18 h. The method, boiled down:
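Tox21 compounds tested for ERR agonism in an NTP reporter cell line: 18 h treatment at 37 C, then ONE-Glo luminescence.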

Test [14] in a line: qHTS RealTime-Glo MT Cell Viability Assay in HepG2 cells - 24 hour (AID 1224867). Also: nearly all actives have a fitted effect of over 50% in size. Also: potency is read from the fitted curve at half-maximal effect. The method, boiled down:
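Real-time, nonlytic viability: 600 HepG2 cells/well mixed with NanoLuc enzyme plus prosubstrate; 5 h settle, compound (DMSO) added by pintool; luminescence monitored over 40 h at 37 C.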

Test [15] is described as follows: qHTS RealTime-Glo MT Cell Viability Assay in HEK293 cells - 32 hour (AID 1224868). Also: nearly all actives have a fitted effect of over 50% in size. Also: potency is read from the fitted curve at half-maximal effect. In short, it runs like this: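 Cells + reagent dispensed (600 cells/well, HEK293) → 5 h at 37 C/5% CO2 → 23 nL compound in DMSO pinned → 40 h at 37 C → luminescence read at 0, 8, 16, 24, 32, 40 h.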
Test [16] is described as follows: A CellTox Green Cytotoxicity Assay to monitor cytotoxicity in HEK293 cells - 0 hour (AID 1224869). The method, boiled down:
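Tox21 screen in HEK293: membrane-impermeant cyanine dye fluoresces on binding dead-cell DNA; compound pinned 5 h post-seeding, plates held at 37 C, signal read repeatedly through 40 h.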

A short description of test [17]: qHTS RealTime-Glo MT Cell Viability Assay in HepG2 cells - 40 hour (AID 1224870). Also: nearly all actives have a fitted effect of over 50% in size. Also: potency is read from the fitted curve at half-maximal effect. The method, boiled down:
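HepG2 cells mixed with RealTime-Glo MT reagents (NanoLuc plus cell-permeant prosubstrate) were seeded at 600 cells/well, incubated 5 h at 37 C/5% CO2, then pinned with compounds in DMSO; nonlytic luminescence tracked viability during 40 h treatment.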

Test [18] in a line: qHTS assay to identify small molecule antagonists of the estrogen related receptor signaling pathway with the pleiotropic PPARgamma coactivator (PGC) from Tox21 10K library - cell viability counter screen (AID 1224840; active = well fitted cell-killing curve with a large enough effect in the repeat runs, not every such curve was filed as active; also: % is scaled to controls: 0 for no effect and ±100 for the full control effect; nearly all actives have a fitted effect of over 40% in size). The method, boiled down:
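Seeded PGC/ERR cells (2,000/well, 6 h, 37 C/5% CO2) get compound by pin tool; 17.5 h incubation at 37 C; CellTiter-Fluor added, 30 min, fluorescence measured.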

A short description of test [19]: qHTS assay to identify small molecule agonists of the hypoxia (HIF-1) signaling pathway - cell viability counter screen (AID 1224844; calls by dose curve). In short, it runs like this:
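HRE-bla ME-180; 0.5% dFBS; cpd 17 h, 37C, 5% CO2; CellTiter-Glo lum., 30 min RT, post-FRET read, same wells.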

Test [20] is described as follows: qHTS assay to identify small molecule agonists of H2AX (AID 1224845; active = well fitted activation curve with a large enough effect in the signal ratio in the repeat runs, not every such curve was filed as active; the % refers to the signal ratio; also: % is scaled to controls: 0 for no effect and ±100 for the full control effect). In short, it runs like this:
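Wild-type CHO-K1 cells plated overnight, then exposed 3 hr at 37C to compounds at 15 concentrations (0.76% DMSO). Lysed, then HTRF anti-pH2AX(S139)-cryptate/anti-H2AX-d2 detection after 24 hr at room temperature; emissions 665 and 620 nm.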

Molecules are shown by their SMILES. Where “and” joins values, the source holds several entries; their conditions need not be identical. Identical values can stand only once. Records with an inconclusive call do not appear. Some compounds were tested as several samples or in several runs, with calls that do not always agree. Calls of active or inactive are those of the source. Unless noted, calls follow the shape of the dose curve; as a rule, active = well fitted curve in the direction sought with a large enough effect in the repeat runs; inconclusive = weak or mixed curves; inactive = no such curve, though single readings can be large; an effect the other way counts as inactive or inconclusive.

Nuclear receptor subfamily 1 group I member 3 (Homo sapiens), sequence (Q14994 whole entry, looked up): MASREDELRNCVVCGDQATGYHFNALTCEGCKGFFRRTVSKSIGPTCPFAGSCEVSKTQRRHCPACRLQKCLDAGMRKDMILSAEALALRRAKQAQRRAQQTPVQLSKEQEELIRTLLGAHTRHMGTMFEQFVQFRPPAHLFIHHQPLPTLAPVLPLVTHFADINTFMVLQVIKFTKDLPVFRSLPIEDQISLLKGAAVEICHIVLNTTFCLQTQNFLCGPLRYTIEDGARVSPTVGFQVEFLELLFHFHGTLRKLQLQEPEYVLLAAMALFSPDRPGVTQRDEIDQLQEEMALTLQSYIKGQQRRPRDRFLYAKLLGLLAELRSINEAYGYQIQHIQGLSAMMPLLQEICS
Thyrotropin receptor (Homo sapiens), sequence (P16473 whole entry, looked up): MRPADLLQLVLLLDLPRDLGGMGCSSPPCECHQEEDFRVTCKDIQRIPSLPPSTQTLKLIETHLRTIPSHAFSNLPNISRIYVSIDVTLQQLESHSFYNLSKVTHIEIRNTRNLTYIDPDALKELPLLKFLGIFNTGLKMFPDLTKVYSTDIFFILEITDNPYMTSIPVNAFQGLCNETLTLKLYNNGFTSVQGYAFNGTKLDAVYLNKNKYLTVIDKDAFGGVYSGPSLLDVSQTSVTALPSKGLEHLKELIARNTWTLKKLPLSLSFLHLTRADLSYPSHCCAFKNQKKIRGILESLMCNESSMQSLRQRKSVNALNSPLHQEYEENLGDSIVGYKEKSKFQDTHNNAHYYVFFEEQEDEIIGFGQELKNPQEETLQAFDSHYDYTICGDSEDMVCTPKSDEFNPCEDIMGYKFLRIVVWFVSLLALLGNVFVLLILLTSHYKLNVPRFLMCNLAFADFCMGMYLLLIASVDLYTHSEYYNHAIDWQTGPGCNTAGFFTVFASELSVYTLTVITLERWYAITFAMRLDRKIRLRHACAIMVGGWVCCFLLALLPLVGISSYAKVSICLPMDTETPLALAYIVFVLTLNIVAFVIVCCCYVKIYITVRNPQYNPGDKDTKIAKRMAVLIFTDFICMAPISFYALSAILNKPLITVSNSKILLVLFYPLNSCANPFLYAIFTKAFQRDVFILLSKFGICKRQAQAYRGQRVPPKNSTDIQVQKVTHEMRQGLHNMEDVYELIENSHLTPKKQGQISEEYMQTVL
Luciferin 4-monooxygenase (Photinus pyralis), sequence (P08659 whole entry, looked up): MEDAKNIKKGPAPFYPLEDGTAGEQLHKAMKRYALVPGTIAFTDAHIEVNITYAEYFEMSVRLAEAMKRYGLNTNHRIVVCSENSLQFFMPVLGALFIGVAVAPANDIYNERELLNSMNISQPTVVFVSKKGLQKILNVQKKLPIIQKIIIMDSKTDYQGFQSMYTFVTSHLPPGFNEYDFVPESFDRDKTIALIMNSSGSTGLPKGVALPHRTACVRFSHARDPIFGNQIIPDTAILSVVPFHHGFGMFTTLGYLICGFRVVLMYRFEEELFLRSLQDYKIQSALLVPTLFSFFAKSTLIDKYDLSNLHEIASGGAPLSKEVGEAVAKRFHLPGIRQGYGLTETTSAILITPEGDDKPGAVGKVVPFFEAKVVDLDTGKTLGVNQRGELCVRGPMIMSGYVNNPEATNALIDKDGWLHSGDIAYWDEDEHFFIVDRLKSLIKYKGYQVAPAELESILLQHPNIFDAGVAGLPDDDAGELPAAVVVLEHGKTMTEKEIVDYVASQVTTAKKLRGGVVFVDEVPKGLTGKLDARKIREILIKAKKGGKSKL

On to `Nc1ccc2c(O)cc(S(=O)(=O)O)cc2c1`, for which the Potency in test [1] is 27.3 µM (active) and 30.6 µM (active); in test [2], 63.4 µM (active) and 44.8 µM (active); in test [3] it was 21.7 µM (active); in [4], 19.4 µM (active) and 68.6 µM (active); in test [5], 3.86 µM (active) and 686 nM (active); in test [7] it was 15.4 µM (active). The Potency is 24.4 µM (active) and 13.7 µM (active) in test [12]; 6.17 µM (active) in test [15]. In addition, the Potency entry in [6], in test [8], in [9], in [11], in test [14] and in test [16] was “inactive” throughout. Besides, in test [17], the Potency entry was “inactive”. For the same compound, in test [10], the call was inactive. For the same compound, in test [13] (at 92.4 µM (top of the series)), the activity change, positive = activation is -54% (inactive) and -40.6% (inactive).

As for `NCCS(=O)(=O)O`, the Potency entry in test [1], in test [3], in [4], in [5], in test [18] and in [9] was “inactive” throughout. Further, the Potency entry in [19], in test [20], in [11], in test [14], in test [15] and in [16] was “inactive” in each case. Moreover, in [17], the Potency result is “inactive”. For the same compound, the Potency in test [2] is 41.5 µM (active) and inactive.

Turning to `CC(=O)O[C@]1(C(C)=O)CC[C@H]2[C@@H]3C=C(C)C4=CC(=O)CC[C@]4(C)[C@H]3CC[C@@]21C`, the Potency in test [1] is 54.5 µM (active); in [7], 24.3 µM (active); in [12] it was 21.7 µM (active) and 26.6 µM (active); in [15] it was 17.4 µM (active). The Potency entry in [2], in test [3], in [4], in test [18], in test [8] and in test [9] was “inactive” each time. In addition, the Potency result in test [19], in [20], in test [11], in test [14], in test [16] and in test [17] was “inactive” each time. The activity change, positive = activation in test [13] (at 42.5 µM (top of the series)) was -37.5% (inactive); in test [13] (at 92.4 µM (top of the series)), -63.2% (inactive).

With `COC(=O)c1ccc(C)cc1`, the Potency result in [1], in test [2], in [3], in [4], in [5] and in [18] was “inactive” each time. Also, the Potency result in [9], in test [19], in [20], in [11], in test [14] and in [15] was “inactive” in each case. For the same compound, the Potency entry in test [16] and in test [17] was “inactive” in each case. Moreover, the outcome in test [10] was inactive.

As for `CC1(C)O[C@@H]2C[C@H]3[C@@H]4C[C@H](F)C5=CC(=O)C=C[C@]5(C)[C@@]4(F)[C@@H](O)C[C@]3(C)[C@]2(C(=O)CO)O1`, the Potency entry in [1], in test [2], in test [3], in test [4], in test [18] and in test [9] was “inactive” in each case. Besides, the Potency entry in test [19], in [20], in test [11], in test [14], in test [15] and in test [16] was “inactive” in each case. The Potency result in test [17] is “inactive”. The compound was called inactive in [10].

Take `CC(=O)OC(C)C`: the Potency entry in test [1], in test [2], in [3], in test [4], in [18] and in test [9] was “inactive” each time. Further, the Potency result in test [19], in [20], in [11], in test [14], in [15] and in test [16] was “inactive” each time. The Potency entry in test [17] was “inactive”. For the same compound, the result in test [10] was inactive.

On to `NCCN`, for which the Potency entry in test [1], in test [2], in [3], in test [4], in test [18] and in test [9] was “inactive” in each case. Besides, the Potency entry in test [19], in test [20], in [11], in test [15] and in test [16] was “inactive” in each case. The compound was called inactive in test [10]. In addition, the Potency entry was “inactive and 38.9 µM (active)” in test [14]; “inactive and 13.8 µM (active)” in [17].
